Only some compounds are listed: those with a hit (about 2.6% of all), similar ones and a draw of the others.
STAT3 SMM = STAT3 binders, primary screen, biochemical, small molecule microarray, single point, set 2 | Signal transducer and activator of transcription 3 (Homo sapiens), P40763 | His-STAT3 binding, anti-His fluorescence | calls only | 0.2% of 17,000 active | AID 624138, 2012;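 active = compounds whose four printed spots each show fluorescence over background unusually high for their array block, chance value under 7%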
p53 mut binder = binders of human mutant p53, primary screen, biochemical, small molecule microarray, anti-GST fluorescence | mutant tumor protein p53 (GST-tagged), Homo sapiens | small molecule microarray binding | calls only | 0.4% of 17,000 active | AID 624136, 2012;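 active = compounds whose four printed spots each glow above background more than chance allows, each with a p-value under 7%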
p53 PUMA act = mutant p53 pathway re-activators, primary screen, cell-based, SW480, luciferase, single point, HTS | SW480 PUMA-promoter luciferase, p53 mutant reactivation | activation, % at 9.98 µM | 1.5% of 28,000 active; in the data active = activation above about 52%
c-Myc SMM = binders of human c-Myc, primary screen, biochemical, small molecule microarray, anti-His fluorescence. Myc proto-oncogene protein (Homo sapiens), P01106. His-c-Myc binding. calls only. 1.5% of 17,000 active;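 active = spot fluorescence over background with P-value below 7% in all four replicate spots, showing protein binding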
NFkB binder = binders of NF-kB p50 subunit, primary screen, biochemical, small molecule microarray, anti-His fluorescence | anti-His fluorescence binding | calls only | 1.3% of 17,000 active;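 active = spot fluorescence over background significantly raised, with a chance value under 7% in all four replicate spots of the compound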;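 also: probe protein is his-tagged human p50 processed subunit at 1 µg/ml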
Target sequence (P19838 1-433 limits assumed): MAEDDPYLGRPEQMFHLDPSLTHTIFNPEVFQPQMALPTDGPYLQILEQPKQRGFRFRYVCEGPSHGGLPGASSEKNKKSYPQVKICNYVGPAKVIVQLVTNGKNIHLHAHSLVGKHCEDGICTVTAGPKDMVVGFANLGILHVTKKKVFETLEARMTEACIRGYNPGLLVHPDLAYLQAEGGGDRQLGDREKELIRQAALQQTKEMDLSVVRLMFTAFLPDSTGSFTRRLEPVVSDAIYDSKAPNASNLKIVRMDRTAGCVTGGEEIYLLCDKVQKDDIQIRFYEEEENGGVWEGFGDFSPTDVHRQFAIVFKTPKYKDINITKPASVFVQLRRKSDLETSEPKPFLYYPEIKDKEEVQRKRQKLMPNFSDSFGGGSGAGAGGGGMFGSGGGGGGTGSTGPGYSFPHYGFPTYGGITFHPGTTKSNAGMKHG
Each line names hits and unclear results; the compound was inactive in the other large screens.

Cc1ccc(Cl)cc1NC(=O)CSc1nnc(-c2ccc([N+](=O)[O-])cc2)n1-c1ccccc1	none (no result: STAT3 SMM, p53 mut binder, c-Myc SMM, NFkB binder)
COc1ccc(CN(C)C[C@H]2OCCCC[C@H](C)Oc3ccc(NC(=O)Nc4c(C)noc4C)cc3C(=O)N([C@H](C)CO)C[C@@H]2C)cc1	c-Myc SMM active
O=c1cc(-c2ccccc2)oc2cc(O)ccc12	p53 PUMA act 77
C[C@H](CO)N1C[C@H](C)[C@@H](CN(C)S(=O)(=O)c2ccc(F)cc2)OCCCC[C@H](C)Oc2ccc(NC(=O)Nc3ccc(F)cc3)cc2C1=O	none (no result: p53 PUMA act)
Cc1nnc(SCC(=O)N2N=CCC2c2ccccc2)s1 (centres undefined)	none
Cc1noc(C)c1NC(=O)Nc1ccc2c(c1)C(=O)N([C@H](C)CO)C[C@H](C)[C@@H](CN(C)C(=O)C1CCCCC1)OCCCC[C@H](C)O2	c-Myc SMM active
O=C(CSc1nc(-c2ccccc2)cc(C(F)(F)F)n1)Nc1ccccc1Cl	none (no result: STAT3 SMM, p53 mut binder, c-Myc SMM, NFkB binder)
C[C@H](CO)N1C[C@H](C)[C@H](CN(C)C(=O)Nc2ccc(C(F)(F)F)cc2)OCCCC[C@H](C)Oc2ccc(NS(C)(=O)=O)cc2C1=O	none
COc1ccc2c(=O)cc(-c3ccccc3)oc2c1	p53 PUMA act 81
COc1ccc(CN(C)C[C@H]2OCCCC[C@@H](C)Oc3ccc(NC(=O)Nc4c(C)noc4C)cc3C(=O)N([C@@H](C)CO)C[C@@H]2C)cc1	none
O=C(COc1ccc([N+](=O)[O-])cc1)Nc1cccc(O)c1	p53 PUMA act 117 (no result: STAT3 SMM, p53 mut binder, c-Myc SMM, NFkB binder)
N#Cc1ccc(NC(=O)CSc2ccc([N+](=O)[O-])cn2)cc1	none (no result: STAT3 SMM, p53 mut binder, c-Myc SMM, NFkB binder)
C[C@@H]1CCCCO[C@@H](CN(C)C(=O)Nc2ccc(C(F)(F)F)cc2)[C@H](C)CN([C@H](C)CO)C(=O)c2cc(NC(=O)Nc3ccc(F)cc3)ccc2O1	none (no result: p53 PUMA act)
Cc1ccc(C)c(NC(=O)CN(c2cccc(F)c2)S(C)(=O)=O)c1	p53 PUMA act 64 (no result: STAT3 SMM, p53 mut binder, c-Myc SMM, NFkB binder)
Cc1cccc(NC(=O)CSc2nnc(-c3ccncc3)n2-c2ccc(C)c(C)c2)c1	none (no result: STAT3 SMM, p53 mut binder, c-Myc SMM, NFkB binder)
COC(=O)c1c(NC(=S)NCc2ccco2)sc2c1CCC2	none (no result: STAT3 SMM, p53 mut binder, c-Myc SMM, NFkB binder)
COC(=O)c1ccc(NC(=O)CSc2nncc3ccccc23)cc1	none (no result: STAT3 SMM, p53 mut binder, c-Myc SMM, NFkB binder)
O=C(Cn1nnc2sc3c(c2c1=O)CCCC3)NCc1ccco1	c-Myc SMM active
N#Cc1ccccc1CSc1nnc(N)n1-c1ccccc1	none (no result: STAT3 SMM, p53 mut binder, c-Myc SMM, NFkB binder)
C=CCNC1=C2C[C@@H](C)C[C@H](OC)[C@H](O)[C@@H](C)/C=C(\C)[C@H](OC(N)=O)[C@@H](OC)C=C/C=C(/C)C(=O)NC(=CC1=O)C2=O	none
CC1(C)Cc2c(sc3nc(SCc4ccccc4)nc(NCc4ccco4)c23)CO1	none
Cc1noc(C)c1NC(=O)Nc1ccc2c(c1)C(=O)N([C@H](C)CO)C[C@@H](C)[C@@H](CN(C)C(=O)C1CCCCC1)OCCCC[C@H](C)O2	none
Cc1ccc(NC(=O)CN(c2cccc(F)c2)S(C)(=O)=O)cc1Cl	none (no result: STAT3 SMM, p53 mut binder, c-Myc SMM, NFkB binder)
O=C1C(=O)N(Cc2ccco2)C(c2cccc(Cl)c2)C1C(=O)c1ccco1 (centres undefined)	none (no result: STAT3 SMM, p53 mut binder, c-Myc SMM, NFkB binder)
Cc1noc(C)c1NC(=O)Nc1ccc2c(c1)C(=O)N([C@@H](C)CO)C[C@@H](C)[C@@H](CN(C)C(=O)C1CCCCC1)OCCCC[C@@H](C)O2	STAT3 SMM active
CC(C)NC(=O)N(C)C[C@H]1OCCCC[C@@H](C)Oc2ccc(NC(=O)Nc3ccc(F)cc3)cc2C(=O)N([C@H](C)CO)C[C@@H]1C	none
NC(=O)COc1ccc(NC(=O)c2cccnc2)cc1	none
Cc1ccccc1N(CC(=O)Nc1cccc(Cl)c1Cl)S(C)(=O)=O	none (no result: STAT3 SMM, p53 mut binder, c-Myc SMM, NFkB binder)
Nc1ccc(-c2cc(=O)c3cc(O)ccc3o2)cc1	none
C[C@@H]1CN([C@@H](C)CO)C(=O)c2cc(NS(C)(=O)=O)ccc2O[C@@H](C)CCCCO[C@@H]1CN(C)C(=O)Nc1ccc(C(F)(F)F)cc1	STAT3 SMM active
C[C@H](CO)N1C[C@H](C)[C@@H](CN(C)S(=O)(=O)c2ccc(F)cc2)OCCCC[C@H](C)Oc2ccc(NC(=O)Nc3ccc(C(F)(F)F)cc3)cc2C1=O	NFkB binder active (no result: p53 PUMA act)
CC(C)NC(=O)N(C)C[C@H]1OCCCC[C@H](C)Oc2ccc(NC(=O)Nc3ccc(C(F)(F)F)cc3)cc2C(=O)N([C@@H](C)CO)C[C@H]1C	c-Myc SMM active, NFkB binder active
